# Screening results as filed in PubChem.
# Only some compounds are listed: those with a hit (about 3.4% of all), similar ones and a draw of the others.
# PLK1 PBD inh: qHTS for Inhibitors of PLK1-PDB (polo-like kinase 1 - polo-box domain): Primary Screen | Potency, µM, inactives show max response, negative = inhibition, actives largely listed as inhibitors | Serine/threonine-protein kinase PLK1 (Homo sapiens), P53350 | Plk1 PBD binding of FITC phosphopeptide, fluorescence polarization | 2.8% of 360,000 active; also: series mostly up to about 57 µM; % is scaled to controls: 0 for no effect and ±100 for the full control effect; nearly all actives have a fitted effect of over 65% in size
# VDR inhibitor: Inhibitors of the vitamin D receptor (VDR): qHTS; AID 504847, 2011; 0.93% of 400,000 active; Vitamin D3 receptor (Homo sapiens), P11473; VDR-SRC2-3 peptide fluorescence polarization, 2 h; Potency, µM, inactives show max response, negative = inhibition, actives largely listed as inhibitors; also: % is scaled to controls: 0 for no effect and ±100 for the full control effect
#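 Signal is fluorescence polarization, reporting how far test compounds block the interaction of VDR with the SRC2-3 coregulator peptide after a 2 h room-temperature incubation.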
# Mito fusion yeast: qHTS Assay for Small Molecule Inhibitors of Mitochondrial Division or Activators of Mitochondrial Fusion | S. cerevisiae fusion-defective mutant growth rescue, CellTiterGlo 48 h | Potency, µM (series often up to 46.1 µM), for inactives: at the highest dose growth rescue (activation), actives largely listed as activators | 0.23% of 320,000 active | AID 485298, 2010; also: % of control where 0% means no effect; nearly all actives have a fitted effect of over 45% in size
#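 Luminescent cell viability in 1536-well qHTS format served as the measure of rescued growth in ts fusion-mutant S. cerevisiae cultured on non-fermentable YPEG for 48 hours at 37C.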
# GLS inh: qHTS for Inhibitors of Glutaminase (GLS); Glutaminase kidney isoform, mitochondrial (Homo sapiens), O94925; GLS enzymatic activity, qHTS titration; 0.21% of 410,000 active; Potency, µM (series often up to 45.5 µM), for inactives: at the top dose activity change, negative = inhibition, hits mostly inhibitors; AID 624170, 2012; also: % is scaled to controls: 0 for no effect and ±100 for the full control effect
#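 Human kidney-isoform GLS in 45 mM KH2PO4 pH 8.2, 0.02% Tween-20, with compound, started with 1mM L-Glutamine (added stock). Glutamate oxidase/HRP/Amplex red coupled fluorescence read at start and after 30 min at RT.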
# PKM2 activator: qHTS Assay for Activators of Human Muscle isoform 2 Pyruvate Kinase | Potency, µM (doses to about 57.5 µM), without a hit: at the top dose activation, actives largely listed as activators | 0.34% of 260,000 active | purified PKM2, Kinase-Glo ATP luminescence, activation; response scale: 0% is enzyme alone, no compound | Pyruvate kinase PKM (Homo sapiens), P14618; also: % is scaled to controls: 0 for no effect and ±100 for the full control effect; nearly all actives have a fitted effect of over 55% in size
# Target sequence (P14618 whole entry, looked up, canonical isoform): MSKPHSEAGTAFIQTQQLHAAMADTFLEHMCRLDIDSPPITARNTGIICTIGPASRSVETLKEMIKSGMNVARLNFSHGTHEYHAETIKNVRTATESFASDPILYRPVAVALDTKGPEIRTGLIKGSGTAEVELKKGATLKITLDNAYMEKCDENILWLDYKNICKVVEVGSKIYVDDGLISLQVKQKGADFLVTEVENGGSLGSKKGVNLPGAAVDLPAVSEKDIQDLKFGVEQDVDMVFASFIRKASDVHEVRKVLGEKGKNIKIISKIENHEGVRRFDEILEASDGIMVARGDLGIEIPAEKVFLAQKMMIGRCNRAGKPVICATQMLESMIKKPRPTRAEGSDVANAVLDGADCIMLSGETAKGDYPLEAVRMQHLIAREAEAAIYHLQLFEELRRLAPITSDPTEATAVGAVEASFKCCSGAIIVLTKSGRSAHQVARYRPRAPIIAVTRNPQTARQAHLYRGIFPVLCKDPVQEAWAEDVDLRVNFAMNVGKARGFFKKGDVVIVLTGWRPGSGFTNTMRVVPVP
#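 ATP formation by purified human PK-M2, quantified via coupled luciferase luminescence after 1 h at room temperature with 0.1 mM ADP and 0.5 mM PEP final.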
# KAT2A inh: qHTS Assay for Inhibitors of GCN5L2 | Histone acetyltransferase KAT2A (Homo sapiens), Q92830 | GCN5L2 HAT assay, ThioGlo1 CoA-SH fluorescence | Potency, µM (doses to about 58.9 µM), for the others: top-dose activity change, negative = inhibition, hits mostly inhibitors | 0.21% of 390,000 active | AID 504327, 2011; also: % is scaled to controls: 0 for no effect and ±100 for the full control effect
#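 ThioGlo1-coupled HAT assay: 20nM GCN5L2, 70uM acetyl-CoA, 75uM H3(1-25) peptide, pH 7.5. Fluorescence read at 340/540nm at start and after 20 min at room temperature.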
# TbPYK confirm: qHTS of Trypanosoma Brucei Inhibitors: Confirmatory Assay for Cherry-picked Compounds; shares compounds with PLK1 PBD inh; recombinant TbPYK, Kinase-Glo ATP luminescence; Potency, µM (doses to about 76.9 µM), inactives show top-dose activity change, negative = inhibition, most hits filed as inhibitors; 67% of 890 active; AID 720569, 2013; also: % is scaled to controls: 0 for no effect and ±100 for the full control effect; nearly all actives have a fitted effect of over 70% in size
# TbPYK ADP-Glo: qHTS of Trypanosoma Brucei Inhibitors: Orthogonal Assay for Cherry-picked Compounds; shares compounds with PLK1 PBD inh; recombinant TbPYK, ADP-Glo luminescence, 60 min; Potency, µM (doses to about 76.9 µM), inactives show at the highest dose activity change, negative = inhibition, actives largely listed as inhibitors; 62% of 890 active; also: % is scaled to controls: 0 for no effect and ±100 for the full control effect; nearly all actives have a fitted effect of over 75% in size
# Starred values were filed as active, the others as inactive; ? = inconclusive; . = not tested or not shown; [ ] = another dose, or the depositor's remark. Calls follow the shape of the dose curve; as a rule, active = well fitted curve in the direction sought with a large enough effect; inconclusive = small, poorly fitted or top-dose-only effect, or another doubt; inactive = no such curve, though single readings can be large; an effect the other way counts as inactive or inconclusive. Potency is read from the fitted curve at half-maximal effect.
SMILES,PLK1 PBD inh,VDR inhibitor,Mito fusion yeast,GLS inh,PKM2 activator,KAT2A inh,TbPYK confirm,TbPYK ADP-Glo
O=C1CC=C2C3CC4N(CCC45c4cc(O)c(O)cc4N1C25)CC3=CCBr (centres undefined),5.32µM*,10.2%,.,24.2%,.,.,7.94µM*,12.6µM*
O=C(CCCN1CCC2(CC1)C(=O)N(Cc1cccc(F)c1)CN2c1ccccc1)c1ccc(F)cc1,.,?,.,.,.,-18.6%,.,.
O=c1c2ccccc2[se]n1-c1ccccc1,2.99µM*,7.08µM*,0.461µM*,6.31µM*,-84.5%,0.398µM*,8.91µM*,6.31µM*
Cc1ccc(N2C(=O)NC(=O)/C(=C/c3ccc(-c4ccc(C(=O)O)c(Cl)c4)o3)C2=O)cc1,1.34µM*,?,15.2%,11.2µM*,25.1µM*,?,7.08µM*,14.1µM*
Cc1ccc(N2C(=O)NC(=O)/C(=C\c3ccoc3)C2=O)cc1,?,-8.5%,0.3%,-8.4%,0.4%,1.9%,?,?
CSc1ccccc1NP1(=O)OCC(C)([N+](=O)[O-])CO1 (centres undefined),-10.9%,-2.0%,.,-7.4%,.,.,.,.
O=C(CCn1c(=O)oc2ccccc21)N1CCC2(CC1)OCCO2,-5.5%,7.5%,0.4%,-28.0%,-5.6%,1.7%,3.1%,-8.0%
CC1N(P(=O)(c2ccccc2)c2ccccc2)CC(O)(c2ccccc2)CC12CC2 (centres undefined),.,.,.,.,6.0%,.,.,.
CCCCC/C=C\C/C=C\C/C=C\C/C=C\CCCC(=O)OCCN,.,?,.,.,.,-9.0%,.,.
O=C(O)CCn1cc(C=C2C(=O)NC(=O)NC2=O)c(-c2cc3ccccc3oc2=O)n1,15µM*,-9.2%,1.2%,0.0%,0.1%,-4.8%,11.2µM*,31.6µM*
COc1cc(C=C2C(=O)NC(=O)NC2=O)cc(OC)c1OC,10.6µM*,?,3.2%,-0.4%,-4.8%,-0.5%,14.1µM*,28.2µM*
CCCCn1c(=O)c(C(=O)NCc2ccco2)c(O)c2ccccc21,-6.9%,6.2%,?,3.4%,6.1%,-1.8%,.,.
COc1ccc2nc(NC3=NCCN3)sc2c1,2.6%,1.2%,?,13.6%,-2.2%,-4.7%,.,.
COc1ccc(OC)c(N2C(=O)NC(=O)/C(=C/c3ccc([N+](=O)[O-])s3)C2=O)c1,4.74µM*,?,-4.7%,-37.7%,9.3%,-29.6%,4.47µM*,7.08µM*
Cc1ccc(/C=C2\C(=O)NC(=S)N(c3cccc(F)c3)C2=O)o1,2.67µM*,-8.8%,-3.6%,?,-2.3%[11.5 µM],-27.6%,15.8µM*,25.1µM*
Cc1cc(N2CCCC2)ccc1C=C(C#N)C#N,?,?,-3.5%,-5.9%,-5.0%,-7.9%,.,.
